Screening results (PubChem)
Pf growth 96h: Primary qHTS for delayed death inhibitors of the malarial parasite plastid, 96 hour incubation. P. falciparum luciferase reporter growth, 96 h. Potency, µM (titrated, usually from 28.7 µM), for inactives: at the highest dose activity change, negative = inhibition, actives largely listed as inhibitors. 320,000 compounds, 6.9% hits; further: potency means the concentration at half of the fitted maximal effect; on the % scale 0 is the no-effect control and ±100 the full control effect
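Erythrocytes infected with luciferase-expressing P. falciparum were dispensed at 2% hematocrit and 0.05% parasitemia (final), then incubated with compounds 96 hours at 37 C in 5% CO2. Luminescence after detection reagent addition reported growth.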
Pf growth 48h: Primary qHTS for delayed death inhibitors of the malarial parasite plastid, 48 hour incubation | P. falciparum luciferase growth in erythrocytes, 48 h | Potency, µM (series often up to 28.7 µM), for the others: at the highest dose activity change, negative = inhibition, actives largely listed as inhibitors | 310,000 compounds, 5.9% hits | AID 504832, 2011; further: potency means the concentration at half of the fitted maximal effect; on the % scale 0 is the no-effect control and ±100 the full control effect
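Cell-based growth assay: transgenic P. falciparum expressing firefly luciferase, cultured in red cells within RPMI 1640 containing 0.5% w/v Albumax, 24 mM bicarbonate and gentamycin. A drop in luciferase activity indicates inhibition.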
Cycloheximide cs: Cycloheximide Counterscreen for Small Molecule Inhibitors of Shiga Toxin; max response, %; cell reporter, cycloheximide protein synthesis inhibition counterscreen; 300,000 compounds, 12% hits; in the data active means max response mostly above about 13%, no sharp cut-off; inactive means mostly below about 14%; further: read at 38.3 µM for the half of the compounds with a filed dose; 0% is about no effect
NS1 function inh: qHTS Assay for Inhibitors of Influenza NS1 Protein Function. 270,000 compounds, 0.4% hits. Potency, µM (doses to about 46.1 µM), inactives show at the top dose activity, positive = more growth; calls by dose curve; further: potency means the concentration at half of the fitted maximal effect; actives are rising curves; nearly all actives have a fitted effect of over 50% in size
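Read-out: OD600 growth recovery of NS1-expressing budding yeast. Cells grown overnight at 30C in -URA glucose medium, washed, resuspended and diluted 1:100 in 2% galactose assay medium, pH 6.0. Same strain lacking NS1 served as positive control.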
Shiga toxin inh: A qHTS for Small Molecule Inhibitors of Shiga Toxin; Vero cells, Shiga toxin protein synthesis inhibition reporter; inhibition, % at 38.7 µM; 290,000 compounds, 9.2% hits; in the data active means inhibition mostly above about 28%, no sharp cut-off; inactive means mostly below about 43%; further: 0% is about no effect
SARS PLP yeast: qHTS of Yeast-based Assay for SARS-CoV PLP; S. cerevisiae expressing SARS-CoV PLpro, growth rescue; AID 485353, 2010; Potency, µM (titrated, usually from 32.9 µM), inactives show top-dose activity, positive = growth rescue, hits mostly activators; 330,000 compounds, 0.19% hits; calls by dose curve; further: potency means the concentration at half of the fitted maximal effect; 0% is about no effect; nearly all actives have a fitted effect of over 55% in size
* hit, by the source's call; i = inactive; u = inconclusive; x = no result given. Sampled rows, rich in hits. Any-hit rate of the full collection: about 21%. Unless noted, the call rests on the fitted dose curve; in most records, active means well fitted inhibition curve with a large enough effect; inconclusive means small, poorly fitted or top-dose-only effect, or another doubt; inactive means no such curve, though single readings can be large or run the other way.

SMILES	Pf growth 96h	Pf growth 48h	Cycloheximide cs	NS1 function inh	Shiga toxin inh	SARS PLP yeast
O=C(Nc1ccc(Oc2ccccc2)cc1)c1ccc(Cn2c(=O)[nH]c3ccsc3c2=O)cc1	13µM*	18%	-6	-28%	-14	-3%
CC(C)(CO)C(O)C(=O)NCCCC(=O)O (centres undefined)	-17%	-92%	x	x	x	x
COc1cccc(OCc2nc3ccccc3[nH]2)c1	u	x	36*	-115%	93*	-5%
CN(c1cccc(NC(=O)c2cccc([N+](=O)[O-])c2)c1)S(C)(=O)=O	39%	u	27*	10%	35	u
COC(=O)/C(C#N)=C/c1cc(C)sc1C	-3%	21%	1	-1%	-8	0%
CC1(C)CSC(Nc2ccc(F)c(Cl)c2)=N1	0%	-1%	19	u	61	3%
COc1cc(OC)c(C(=O)/C=C/c2ccccc2)c(O)c1O	12µM*	u	5	-73%	4	-7%
Clc1ccc(-c2nnc(COc3ncnc4sccc34)o2)cc1	77%	13%	34*	-6%	34*	-23%
CC[N+](CC)(CC)CCOc1cccc(OCC[N+](CC)(CC)CC)c1OCC[N+](CC)(CC)CC	26%	16%	x	-21%	x	x
O=C(NCC1CCCO1)c1ccc(Oc2ccc([N+](=O)[O-])cc2)cc1 (centres undefined)	1.5µM*	4%	0	-8%	-6	-1%
COc1ccc(S(=O)(=O)Nc2nnc(Cc3ccc(OC)c(OC)c3)s2)cc1	45%	56%	9.2*	12%	21	0%
O=C(COc1ccc(Br)cc1)NCCCNC(=O)c1cccnc1	u	u	-2	1%	-13	5%
CCOc1ccc2nc(SCc3ccc(F)cc3)sc2c1	0%	33%	37*	-19%	36*	-19%
O=C(NCc1cccs1)Nc1ccc2c(c1)OCO2	-2%	132%	40*	-1%	69*	-2%
CCOc1cc(-c2nccc3cc(OC)c(OC)cc23)cc(OCC)c1OCC	11µM*	10µM*	-2	6%	-2	-5%
O=c1[nH]c(C2CCN(S(=O)(=O)c3ccccc3C(F)(F)F)CC2)nc2c1nnn2Cc1ccccc1	2.6µM*	5.9µM*	-5	13%	1	-3%
COc1cccc(-c2nnc(SCC(=O)OC(C)C)n2Cc2ccco2)c1	7.4µM*	-3%	-5	-45%	-15	1%
COc1ccc(-c2cc(C(=O)O)c(C)o2)cc1OC	x	u	-7	-35%	-20	3%
CSC(C(=O)c1cc2ccccc2o1)c1ccccc1 (centres undefined)	18%	12%	x	x	x	3%
CCCCCCC(=O)Nc1nc(C)c(-c2csc(Nc3cc(Cl)ccc3C)n2)s1	u	u	-2	u	2	-4%
Cc1ccc(SCCC(=O)N2CCOCC2)cc1	x	54%	26*	13%	82	2%
Oc1cccc2ccc[n+](CC(O)Cn3c4ccccc4c4ccccc43)c12 (centres undefined)	u	1µM*	-2	22%	-6	-4%
O=C(/C=C/c1ccc(Br)o1)NCCCN1CCOCC1	13%	-12%	9	13%	13	5%
COC(=O)[C@@]12CCCCN1[C@H](c1ccc(-c3cc(C(C)=O)cs3)c(OC)c1)[C@H]1C(=O)N(C)C(=O)[C@H]12	u	4.1µM*	x	x	x	-1%
Cc1cc(C)c(C)c(S(=O)(=O)NCC(=O)NCC2CCCCC2)c1C	2%	-16%	-2	10%	-12	-4%
SMILES	Pf growth 96h	Pf growth 48h	Cycloheximide cs	NS1 function inh	Shiga toxin inh	SARS PLP yeast
Cc1ccccc1NC(=O)c1ccccn1	73%	75%	29*	-2%	57*	0%
CC(=O)Nc1ccc(C2=NN(C)C(=NCc3ccccc3)SC2)cc1	12µM*	u	17	x	32	1%
CN(Cc1ccon1)C(=O)C1CCC(=O)N(Cc2ccc(Cl)cc2)C1 (centres undefined)	2%	-4%	-2	-8%	-4	2%
COc1ccc(Cc2nc(-c3ccccn3)no2)cc1	195%	93%	41*	-8%	29	u
O=[N+]([O-])c1cccc(S(=O)(=O)Nc2ccc(-c3ccc(N4CCCC4)nn3)cc2)c1	u	-10%	x	x	x	1%
COC(=O)[C@H]1C(=O)[C@H](C(=O)OC)[C@@H]2CC[C@H]1N2C	x	x	x	-3%	x	x
Cc1ccccc1NC(=O)CCCNC(=O)c1ccc(Cl)cc1	11%	-11%	2	3%	-5	1%
O=C(c1ccccc1)c1cc([N+](=O)[O-])ccc1N1CCOCC1	u	-15%	-5	-4%	-8	2%
Cc1ccc(-c2cc(C(=O)Nc3ccc(S(=O)(=O)Nc4nccs4)cc3)c3ccccc3n2)c(C)c1	-19%	u	-3	18%	-16	0%
Cc1cc(C)cc(NC(=S)N2C3CCCC2CC(NC(=O)C2CC2)C3)c1 (centres undefined)	16%	-15%	-4	4%	-5	0%
CCOC(=O)N1CCN(C(=O)c2ccc(CS(=O)(=O)c3ccccc3OC)o2)CC1	u	1%	18	18%	26	1%
COC(=O)CSc1nc(N)c2c3c(sc2n1)CCCC3	29%	7%	16*	-82%	46	-5%
O=C(Nc1ccc(Cc2ccncc2)cc1)c1cccs1	16%	72%	33*	x	69*	-2%
Nc1nnc(SCC(=O)Nc2sc3c(c2C(=O)c2ccccc2)CCCC3)s1	u	-18%	-1	7%	-7	-13%
CCC(C(=O)NC1CCCC1)N(C(=O)Cn1nnc(-c2cccs2)n1)c1cnc2ccccc2c1 (centres undefined)	-2%	12µM*	-2	-26%	6	-4%
c1cn2cc(-c3ccc4c(c3)OCO4)nc2s1	-18%	-18%	46*	-138%	95*	-27%
CC(=O)C(N=Nc1ccccc1)(Sc1nnc(-c2ccccc2)n1-c1ccccc1)C(C)=O	12µM*	u	-3	-8%	-14	-9%
COc1cc(/C=C/C(=O)NCCN2CCOCC2)cc(OC)c1OC	-15%	-1%	1	20%	-23	7%
CC(C)Oc1ccc(Cc2cnc(=S)[nH]c2N)cc1	7%	-2%	-2	x	-5	0%
CCCN(C(=O)COc1ccc(Cl)cc1Cl)c1c(N)n(Cc2ccccc2)c(=O)[nH]c1=O	-14%	11%	13	9%	18	0%
